# Laboratory results as given in publication PMC7862700, “An all-to-all approach to the identification of sequence-specific readers for epigenetic DNA modifications on cytosine”.
# Legend:
# Experiment in all cases: DAPPL (digital affinity profiling via proximity ligation, sequencing); 10 mM Tris-HCl pH 7.5, 50 mM NaCl, 1 mM DTT, 4% glycerol, room temperature, 30 min; GST-TFs on glutathione beads, 16-mer random dsDNA library, 0.1% formaldehyde crosslink after washing; high values mean tight binding
# Conditions in all cases: protein: recombinant; tags: N-terminal GST; dsDNA, one strand shown
# [1] = target: T1, FLI1 (Homo sapiens, UniProt Q01543 1-452)
# T1 sequence: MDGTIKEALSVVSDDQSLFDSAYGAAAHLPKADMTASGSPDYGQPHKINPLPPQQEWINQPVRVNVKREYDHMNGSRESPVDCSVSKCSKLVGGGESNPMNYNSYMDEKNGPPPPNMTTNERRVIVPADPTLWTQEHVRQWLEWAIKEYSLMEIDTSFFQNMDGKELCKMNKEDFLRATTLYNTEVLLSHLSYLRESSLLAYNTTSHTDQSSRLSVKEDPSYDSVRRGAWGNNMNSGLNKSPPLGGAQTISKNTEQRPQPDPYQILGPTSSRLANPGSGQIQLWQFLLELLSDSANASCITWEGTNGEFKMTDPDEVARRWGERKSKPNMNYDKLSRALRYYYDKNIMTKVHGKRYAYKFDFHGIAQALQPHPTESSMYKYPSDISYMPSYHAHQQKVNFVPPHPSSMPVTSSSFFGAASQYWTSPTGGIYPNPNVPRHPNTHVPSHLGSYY
# In short: (§1)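 After expression in yeast as GST fusions, human transcription factors were bound to glutathione beads, DNA-barcoded and mixed with a tag-only sample. The pools were incubated with 200 nmole of a 16-mer random double-stranded DNA library in Tris/NaCl/DTT/glycerol buffer (30 min, room temperature), washed and crosslinked with 0.1% formaldehyde. Proximity ligation with BsaI/T4 ligase ran for 1 h at 37 °C, before PCR amplification and sequencing on an Illumina NextSeq500. Binding signal is a hexamer's read frequency for a factor divided by its frequency for the tag-only sample.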
# [2] = target: T2, ELK1 (Homo sapiens, UniProt P19419 1-428)
# T2 sequence: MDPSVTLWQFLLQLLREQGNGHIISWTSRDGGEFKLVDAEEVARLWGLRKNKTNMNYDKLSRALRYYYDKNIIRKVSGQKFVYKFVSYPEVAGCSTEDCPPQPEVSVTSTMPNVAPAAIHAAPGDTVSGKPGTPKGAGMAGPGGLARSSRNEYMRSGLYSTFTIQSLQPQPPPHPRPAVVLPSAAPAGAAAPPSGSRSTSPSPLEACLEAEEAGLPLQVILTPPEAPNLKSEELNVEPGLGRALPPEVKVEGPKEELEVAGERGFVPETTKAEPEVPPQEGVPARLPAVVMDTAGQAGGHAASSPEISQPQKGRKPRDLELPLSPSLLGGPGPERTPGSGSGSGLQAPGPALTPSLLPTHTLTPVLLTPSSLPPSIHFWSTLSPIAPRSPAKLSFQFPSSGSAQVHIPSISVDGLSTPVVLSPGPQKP
# In short: as §1
# [3] = target: T3, GABPA (Homo sapiens, UniProt Q06546 1-454)
# T3 sequence: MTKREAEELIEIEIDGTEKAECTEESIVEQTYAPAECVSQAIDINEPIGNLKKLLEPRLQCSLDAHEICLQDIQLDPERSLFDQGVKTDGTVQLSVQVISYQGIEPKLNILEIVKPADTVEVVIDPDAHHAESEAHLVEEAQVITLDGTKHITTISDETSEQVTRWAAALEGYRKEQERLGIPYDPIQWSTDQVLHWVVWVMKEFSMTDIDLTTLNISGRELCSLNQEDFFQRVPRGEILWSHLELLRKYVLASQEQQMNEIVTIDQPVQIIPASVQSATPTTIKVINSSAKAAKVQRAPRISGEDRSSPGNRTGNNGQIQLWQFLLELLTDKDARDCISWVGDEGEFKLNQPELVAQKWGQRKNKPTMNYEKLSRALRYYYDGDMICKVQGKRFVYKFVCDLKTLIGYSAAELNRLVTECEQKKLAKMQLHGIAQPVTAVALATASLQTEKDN
# In short: as §1
# [4] = target: T4, ERG (Homo sapiens, UniProt P11308 1-479)
# T4 sequence: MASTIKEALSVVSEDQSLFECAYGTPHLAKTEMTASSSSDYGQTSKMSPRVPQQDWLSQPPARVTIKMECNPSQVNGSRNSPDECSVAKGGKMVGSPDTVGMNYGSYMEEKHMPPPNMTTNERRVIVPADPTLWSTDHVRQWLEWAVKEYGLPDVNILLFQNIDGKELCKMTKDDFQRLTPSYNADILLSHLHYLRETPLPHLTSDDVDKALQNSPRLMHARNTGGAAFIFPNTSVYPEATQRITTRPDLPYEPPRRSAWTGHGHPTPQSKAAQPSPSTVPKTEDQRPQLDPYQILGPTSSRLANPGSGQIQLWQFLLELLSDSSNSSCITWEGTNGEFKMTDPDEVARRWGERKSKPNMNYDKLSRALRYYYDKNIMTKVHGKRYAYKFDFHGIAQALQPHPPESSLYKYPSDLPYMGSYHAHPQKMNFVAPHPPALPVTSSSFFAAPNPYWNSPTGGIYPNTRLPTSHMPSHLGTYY
# In short: as §1
# [5] = target: ELF1 (Homo sapiens, UniProt P32519 1-619)
# In short: as §1
# [6] = target: T5, EHF (Homo sapiens, UniProt Q9NZC4 1-300)
# T5 sequence: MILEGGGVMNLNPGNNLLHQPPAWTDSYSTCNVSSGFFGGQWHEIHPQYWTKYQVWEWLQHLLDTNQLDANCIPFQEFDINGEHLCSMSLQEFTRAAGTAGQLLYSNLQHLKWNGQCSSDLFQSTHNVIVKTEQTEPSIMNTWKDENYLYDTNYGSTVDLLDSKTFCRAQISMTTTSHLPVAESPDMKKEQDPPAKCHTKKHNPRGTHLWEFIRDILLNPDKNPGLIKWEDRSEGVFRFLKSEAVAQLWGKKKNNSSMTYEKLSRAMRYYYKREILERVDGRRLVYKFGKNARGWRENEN
# In short: as §1
# [7] = target: SPI1 (Homo sapiens, UniProt P17947 1-270)
# In short: as §1
# [8] = target: SPIB (Homo sapiens, UniProt Q01892 1-262)
# In short: as §1
# [9] = target: T6, ELK3 (Homo sapiens, UniProt P41970 1-407)
# T6 sequence: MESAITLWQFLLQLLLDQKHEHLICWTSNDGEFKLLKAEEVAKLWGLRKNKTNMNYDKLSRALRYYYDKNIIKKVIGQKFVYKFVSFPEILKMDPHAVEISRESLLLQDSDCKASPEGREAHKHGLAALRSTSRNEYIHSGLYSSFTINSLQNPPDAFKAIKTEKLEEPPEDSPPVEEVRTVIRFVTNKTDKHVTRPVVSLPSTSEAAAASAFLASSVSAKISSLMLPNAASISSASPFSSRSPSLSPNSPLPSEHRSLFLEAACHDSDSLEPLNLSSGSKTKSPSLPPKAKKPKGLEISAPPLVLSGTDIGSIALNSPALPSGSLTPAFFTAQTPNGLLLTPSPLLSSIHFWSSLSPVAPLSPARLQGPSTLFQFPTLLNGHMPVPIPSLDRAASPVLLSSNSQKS
# In short: as §1
# [10] = target: T7, FEV (Homo sapiens, UniProt Q99581 1-238)
# T7 sequence: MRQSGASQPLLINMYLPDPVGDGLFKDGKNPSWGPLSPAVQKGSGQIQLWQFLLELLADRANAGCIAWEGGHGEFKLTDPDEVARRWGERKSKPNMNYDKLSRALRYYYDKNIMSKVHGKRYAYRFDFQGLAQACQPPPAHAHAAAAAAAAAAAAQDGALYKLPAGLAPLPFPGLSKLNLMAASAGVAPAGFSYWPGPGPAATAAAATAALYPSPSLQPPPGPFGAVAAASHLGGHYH
# In short: as §1
# [11] = target: ETV5 (Homo sapiens, UniProt P41161 1-510)
# In short: as §1
# [12] = target: T8, SPIC (Homo sapiens, UniProt Q8N5J4 1-248)
# T8 sequence: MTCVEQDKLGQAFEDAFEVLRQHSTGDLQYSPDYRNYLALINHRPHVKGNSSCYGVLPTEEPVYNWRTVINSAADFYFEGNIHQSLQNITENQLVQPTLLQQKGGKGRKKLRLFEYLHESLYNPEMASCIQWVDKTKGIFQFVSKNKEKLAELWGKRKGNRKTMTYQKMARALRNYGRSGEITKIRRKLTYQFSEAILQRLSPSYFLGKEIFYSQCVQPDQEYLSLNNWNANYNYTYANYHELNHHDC
# In short: as §1
# [13] = target: ELF4 (Homo sapiens, UniProt Q99607 1-663)
# In short: as §1
# [14] = target: ETV1 (Homo sapiens, UniProt P50549 1-477)
# In short: as §1
# [15] = target: T9, ERF (Homo sapiens, UniProt P50548 1-548)
# T9 sequence: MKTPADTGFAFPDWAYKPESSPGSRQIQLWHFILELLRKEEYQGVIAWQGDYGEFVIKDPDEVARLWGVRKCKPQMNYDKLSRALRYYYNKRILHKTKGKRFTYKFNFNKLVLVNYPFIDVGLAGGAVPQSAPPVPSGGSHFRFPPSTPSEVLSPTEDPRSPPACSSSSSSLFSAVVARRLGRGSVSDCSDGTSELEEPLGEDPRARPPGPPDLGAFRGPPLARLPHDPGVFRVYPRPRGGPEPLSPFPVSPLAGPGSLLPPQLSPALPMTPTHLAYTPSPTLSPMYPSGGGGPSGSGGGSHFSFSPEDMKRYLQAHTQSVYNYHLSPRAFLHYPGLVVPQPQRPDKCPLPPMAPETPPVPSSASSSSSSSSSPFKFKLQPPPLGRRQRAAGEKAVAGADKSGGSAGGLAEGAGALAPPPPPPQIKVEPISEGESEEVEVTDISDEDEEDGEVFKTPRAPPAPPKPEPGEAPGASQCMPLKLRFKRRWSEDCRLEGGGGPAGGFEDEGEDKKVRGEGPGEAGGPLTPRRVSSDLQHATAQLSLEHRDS
# In short: as §1
# [16] = target: T10, ETV3L (Homo sapiens, UniProt Q6ZN32 1-361)
# T10 sequence: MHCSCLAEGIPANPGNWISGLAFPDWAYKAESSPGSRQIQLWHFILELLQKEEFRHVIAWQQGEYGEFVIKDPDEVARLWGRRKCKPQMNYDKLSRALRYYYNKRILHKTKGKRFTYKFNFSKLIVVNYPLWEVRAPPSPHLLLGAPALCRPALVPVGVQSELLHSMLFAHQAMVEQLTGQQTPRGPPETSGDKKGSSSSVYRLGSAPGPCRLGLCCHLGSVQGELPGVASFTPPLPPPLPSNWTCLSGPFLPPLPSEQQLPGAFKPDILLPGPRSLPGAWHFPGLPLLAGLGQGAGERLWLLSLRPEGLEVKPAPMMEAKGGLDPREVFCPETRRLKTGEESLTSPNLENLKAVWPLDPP
# In short: as §1
# [17] = target: T11, ETS2 (Homo sapiens, UniProt P15036 1-469)
# T11 sequence: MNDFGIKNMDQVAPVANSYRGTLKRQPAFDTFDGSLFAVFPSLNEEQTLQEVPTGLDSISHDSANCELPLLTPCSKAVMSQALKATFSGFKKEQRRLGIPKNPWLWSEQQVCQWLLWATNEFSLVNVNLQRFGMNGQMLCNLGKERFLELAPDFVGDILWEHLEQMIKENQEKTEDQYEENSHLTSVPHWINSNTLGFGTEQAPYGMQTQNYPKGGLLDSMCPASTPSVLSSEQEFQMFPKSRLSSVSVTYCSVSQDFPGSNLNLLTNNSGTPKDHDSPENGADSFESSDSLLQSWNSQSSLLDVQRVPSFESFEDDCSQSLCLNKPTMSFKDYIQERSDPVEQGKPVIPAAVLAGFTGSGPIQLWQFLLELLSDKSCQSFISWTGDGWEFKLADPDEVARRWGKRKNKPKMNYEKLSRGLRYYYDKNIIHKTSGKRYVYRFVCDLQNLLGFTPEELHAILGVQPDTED
# In short: as §1
# [18] = target: T12, SPDEF (Homo sapiens, UniProt O95238 1-335)
# T12 sequence: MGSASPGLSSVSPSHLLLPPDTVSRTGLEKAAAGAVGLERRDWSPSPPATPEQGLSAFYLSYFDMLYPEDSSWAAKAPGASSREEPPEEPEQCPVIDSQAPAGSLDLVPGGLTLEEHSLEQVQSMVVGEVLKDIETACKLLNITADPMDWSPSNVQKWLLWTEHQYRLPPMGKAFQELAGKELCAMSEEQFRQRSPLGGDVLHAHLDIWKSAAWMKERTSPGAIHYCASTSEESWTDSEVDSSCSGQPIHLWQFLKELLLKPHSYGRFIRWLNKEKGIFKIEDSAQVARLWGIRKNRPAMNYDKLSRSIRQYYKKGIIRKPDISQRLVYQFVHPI
# In short: as §1
# [19] = target: T13, ETV3 (Homo sapiens, UniProt P41162-2 1-143)
# T13 sequence: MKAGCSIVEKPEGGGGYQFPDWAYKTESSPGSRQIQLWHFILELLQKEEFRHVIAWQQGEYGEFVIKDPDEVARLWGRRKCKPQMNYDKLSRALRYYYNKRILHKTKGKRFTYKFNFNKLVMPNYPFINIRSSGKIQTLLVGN
# In short: as §1
# [20] = target: ETV6 (Homo sapiens, UniProt P41212 1-452)
# In short: as §1
# Sequence of ELF1 (P32519 whole entry): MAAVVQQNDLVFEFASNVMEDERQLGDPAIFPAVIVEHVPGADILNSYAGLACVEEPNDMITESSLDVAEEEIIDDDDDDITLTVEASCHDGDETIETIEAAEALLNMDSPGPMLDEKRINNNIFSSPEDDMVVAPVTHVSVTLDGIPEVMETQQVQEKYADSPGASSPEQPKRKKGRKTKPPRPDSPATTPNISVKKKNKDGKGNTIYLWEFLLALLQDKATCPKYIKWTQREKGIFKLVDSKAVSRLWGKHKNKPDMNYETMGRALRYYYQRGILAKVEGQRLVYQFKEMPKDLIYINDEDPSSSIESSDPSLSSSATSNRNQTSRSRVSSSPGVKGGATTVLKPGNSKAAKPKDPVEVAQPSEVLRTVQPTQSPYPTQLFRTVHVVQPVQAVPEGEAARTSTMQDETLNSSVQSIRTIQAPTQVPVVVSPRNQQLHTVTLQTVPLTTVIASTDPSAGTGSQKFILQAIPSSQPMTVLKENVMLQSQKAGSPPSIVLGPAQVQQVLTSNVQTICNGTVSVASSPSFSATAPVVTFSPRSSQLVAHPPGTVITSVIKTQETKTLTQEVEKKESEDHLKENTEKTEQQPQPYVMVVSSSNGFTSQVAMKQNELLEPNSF
# Sequence of ETV6 (P41212 whole entry): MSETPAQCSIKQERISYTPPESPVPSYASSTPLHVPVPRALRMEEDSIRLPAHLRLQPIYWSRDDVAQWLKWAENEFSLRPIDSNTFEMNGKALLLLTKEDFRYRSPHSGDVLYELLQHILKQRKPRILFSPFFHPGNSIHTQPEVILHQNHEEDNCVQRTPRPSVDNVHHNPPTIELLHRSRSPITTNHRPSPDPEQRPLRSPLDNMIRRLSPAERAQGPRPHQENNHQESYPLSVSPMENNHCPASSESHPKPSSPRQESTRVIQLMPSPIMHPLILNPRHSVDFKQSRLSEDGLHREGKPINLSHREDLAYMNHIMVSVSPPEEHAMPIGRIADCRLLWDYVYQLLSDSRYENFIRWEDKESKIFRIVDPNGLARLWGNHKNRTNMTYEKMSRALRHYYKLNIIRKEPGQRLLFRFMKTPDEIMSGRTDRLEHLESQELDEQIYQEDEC
# Sequence of ETV1 (P50549 whole entry): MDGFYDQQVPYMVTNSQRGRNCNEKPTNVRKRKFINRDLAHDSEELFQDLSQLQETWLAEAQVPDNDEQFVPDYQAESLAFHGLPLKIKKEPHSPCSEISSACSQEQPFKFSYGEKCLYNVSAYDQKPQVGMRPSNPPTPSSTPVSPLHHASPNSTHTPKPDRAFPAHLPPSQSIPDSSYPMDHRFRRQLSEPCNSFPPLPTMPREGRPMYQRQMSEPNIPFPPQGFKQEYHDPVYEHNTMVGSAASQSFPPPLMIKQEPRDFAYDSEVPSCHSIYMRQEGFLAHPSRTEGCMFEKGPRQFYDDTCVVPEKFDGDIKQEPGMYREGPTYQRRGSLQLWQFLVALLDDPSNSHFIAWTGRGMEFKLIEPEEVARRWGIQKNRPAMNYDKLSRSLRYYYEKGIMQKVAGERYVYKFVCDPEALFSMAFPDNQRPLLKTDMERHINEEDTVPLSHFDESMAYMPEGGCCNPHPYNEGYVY
# Sequence of ETV5 (P41161 whole entry): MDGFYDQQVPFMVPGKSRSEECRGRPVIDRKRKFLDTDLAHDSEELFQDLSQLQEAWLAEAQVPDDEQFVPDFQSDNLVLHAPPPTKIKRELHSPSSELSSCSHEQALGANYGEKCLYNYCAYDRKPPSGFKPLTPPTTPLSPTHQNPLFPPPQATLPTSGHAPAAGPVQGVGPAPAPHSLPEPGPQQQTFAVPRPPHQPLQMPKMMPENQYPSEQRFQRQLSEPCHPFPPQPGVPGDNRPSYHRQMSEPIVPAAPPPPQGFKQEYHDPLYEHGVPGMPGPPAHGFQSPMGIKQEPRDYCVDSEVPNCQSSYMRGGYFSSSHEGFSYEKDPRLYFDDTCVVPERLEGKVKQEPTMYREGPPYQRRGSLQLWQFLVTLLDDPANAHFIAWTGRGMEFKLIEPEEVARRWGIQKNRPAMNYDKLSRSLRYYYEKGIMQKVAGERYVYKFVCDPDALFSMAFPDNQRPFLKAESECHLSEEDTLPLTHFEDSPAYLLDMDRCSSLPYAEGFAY
# Sequence of ELF4 (Q99607 whole entry): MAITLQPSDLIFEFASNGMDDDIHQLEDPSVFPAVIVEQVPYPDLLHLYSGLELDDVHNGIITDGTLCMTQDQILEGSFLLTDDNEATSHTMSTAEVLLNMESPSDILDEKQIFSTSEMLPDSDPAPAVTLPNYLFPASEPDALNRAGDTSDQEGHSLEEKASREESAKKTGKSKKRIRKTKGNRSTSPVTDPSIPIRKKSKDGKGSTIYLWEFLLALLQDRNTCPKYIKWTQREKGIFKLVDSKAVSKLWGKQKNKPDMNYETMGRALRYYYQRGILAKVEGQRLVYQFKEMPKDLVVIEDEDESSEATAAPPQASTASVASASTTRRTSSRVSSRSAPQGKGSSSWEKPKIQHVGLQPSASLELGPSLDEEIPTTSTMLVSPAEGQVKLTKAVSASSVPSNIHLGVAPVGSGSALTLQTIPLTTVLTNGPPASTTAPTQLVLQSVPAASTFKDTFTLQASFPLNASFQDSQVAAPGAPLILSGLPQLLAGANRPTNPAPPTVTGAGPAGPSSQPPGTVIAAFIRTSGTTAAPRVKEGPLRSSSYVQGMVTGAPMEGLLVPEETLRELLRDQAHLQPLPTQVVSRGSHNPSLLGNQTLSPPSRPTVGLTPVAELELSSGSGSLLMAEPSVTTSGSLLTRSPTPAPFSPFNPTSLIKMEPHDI
# Sequence of SPIB (Q01892 whole entry): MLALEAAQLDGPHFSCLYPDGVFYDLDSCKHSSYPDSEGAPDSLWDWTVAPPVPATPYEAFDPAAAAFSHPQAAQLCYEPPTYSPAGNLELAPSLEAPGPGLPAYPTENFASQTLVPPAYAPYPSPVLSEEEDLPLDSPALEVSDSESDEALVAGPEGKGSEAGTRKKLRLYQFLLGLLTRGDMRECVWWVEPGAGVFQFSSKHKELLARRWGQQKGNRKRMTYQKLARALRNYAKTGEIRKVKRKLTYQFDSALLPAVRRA
sequence,measurement,setting,value
TTGGTC,binding signal,[1],"1.16 fold enrichment (6-mer frequency, TF over GST control)"
same,binding signal,[2],"1.17 fold enrichment (6-mer frequency, TF over GST control)"
same,binding signal,[3],"1.11 fold enrichment (6-mer frequency, TF over GST control)"
same,binding signal,[4],"1.06 fold enrichment (6-mer frequency, TF over GST control)"
same,binding signal,[5],"1.15 fold enrichment (6-mer frequency, TF over GST control)"
same,binding signal,[6],"1.14 fold enrichment (6-mer frequency, TF over GST control)"
same,binding signal,[7],"1.08 fold enrichment (6-mer frequency, TF over GST control)"
same,binding signal,[8],"1.05 fold enrichment (6-mer frequency, TF over GST control)"
same,binding signal,[9],"1.11 fold enrichment (6-mer frequency, TF over GST control)"
same,binding signal,[10],"1.04 fold enrichment (6-mer frequency, TF over GST control)"
same,binding signal,[11],"1.1 fold enrichment (6-mer frequency, TF over GST control)"
same,binding signal,[12],"1.12 fold enrichment (6-mer frequency, TF over GST control)"
same,binding signal,[13],"1.13 fold enrichment (6-mer frequency, TF over GST control)"
same,binding signal,[14],"1.17 fold enrichment (6-mer frequency, TF over GST control)"
same,binding signal,[15],"1.08 fold enrichment (6-mer frequency, TF over GST control)"
same,binding signal,[16],"1.08 fold enrichment (6-mer frequency, TF over GST control)"
same,binding signal,[17],"1.1 fold enrichment (6-mer frequency, TF over GST control)"
same,binding signal,[18],"1.06 fold enrichment (6-mer frequency, TF over GST control)"
same,binding signal,[19],"1.05 fold enrichment (6-mer frequency, TF over GST control)"
same,binding signal,[20],"1.06 fold enrichment (6-mer frequency, TF over GST control)"
